Experimental findings from PubChem BioAssay AID1030 (National Center for Advancing Translational Sciences (NCATS), 2008) are described below.

Among all 220,000 compounds or so, about 16,000 (7.3%) were called active. Roughly 25% stayed inconclusive and do not appear here. Only a selection was taken, and actives are over-represented in it overall. A number with no mark means an inactive call. Calls follow the shape of the dose curve; as a rule, active = well fitted inhibition curve with a large enough effect (not every such curve was filed as active); inconclusive = small, poorly fitted or top-dose-only effect, or another doubt; inactive = no such curve, though single readings can be large or run the other way.
Potency is read from the fitted curve at half-maximal effect.

Chain of Aldehyde dehydrogenase 1A1 (Homo sapiens) (P00352 whole entry, looked up): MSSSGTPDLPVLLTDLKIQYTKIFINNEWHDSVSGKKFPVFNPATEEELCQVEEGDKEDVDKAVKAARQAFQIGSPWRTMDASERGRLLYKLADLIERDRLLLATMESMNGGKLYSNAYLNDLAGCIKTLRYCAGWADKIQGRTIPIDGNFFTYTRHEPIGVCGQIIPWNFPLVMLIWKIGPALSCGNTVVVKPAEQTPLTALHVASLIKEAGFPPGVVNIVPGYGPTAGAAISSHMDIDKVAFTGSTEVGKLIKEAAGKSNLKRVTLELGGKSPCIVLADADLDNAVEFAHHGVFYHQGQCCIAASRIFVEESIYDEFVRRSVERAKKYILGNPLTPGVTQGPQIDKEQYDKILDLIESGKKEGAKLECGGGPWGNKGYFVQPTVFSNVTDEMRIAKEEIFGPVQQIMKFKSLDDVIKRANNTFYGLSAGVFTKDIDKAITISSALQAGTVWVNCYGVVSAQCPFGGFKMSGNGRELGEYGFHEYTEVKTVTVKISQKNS

The test has as its target Aldehyde dehydrogenase 1A1 (Homo sapiens) (UniProt P00352). In words: qHTS Assay for Inhibitors of Aldehyde Dehydrogenase 1 (ALDH1A1).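 As to activity, negative = inhibition: plate controls were no enzyme wells and a reference inhibitor.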 The following applies: Purified ALDH1A1, NADH fluorescence, propionaldehyde substrate; series mostly up to 75.3 µM; activity, negative = inhibition: at the top concentration.
With `CN(c1ccccc1)S(=O)(=O)c1ccc(Cl)c(C(=O)OCC(N)=O)c1`, the “activity, negative = inhibition” value is -15.1%.
Regarding `CCCNC(=S)N1CCCC(c2nc3ccccc3[nH]2)C1` (stereo not given), the “activity, negative = inhibition” value was 9.56%.
For `Cn1cccc1C(=O)N1CCC[C@@]2(CCN(Cc3nccs3)C2)C1`, the “activity, negative = inhibition” value is -0.885%.
In the case of `COc1cc(OC)c(C(=O)N2CCCC2)cc1OC`, the “activity, negative = inhibition” value was 4.29%.
In the case of `CN(C)N(C)C(=O)C(O)(c1ccccc1)c1ccccc1`, the “activity, negative = inhibition” value is 8.36%.
In the case of `CN(C)S(=O)(=O)c1cccc(NC(=O)COC(=O)c2cc(=O)[nH]c(=O)[nH]2)c1`, the “activity, negative = inhibition” value is 9.89%.
In the case of `O=C(CSc1ccccn1)Nc1nc2c(ccc3ccccc32)s1`, the “activity, negative = inhibition” value was 1.13%.
With `CCn1c(SCc2cc(=O)n3ccsc3n2)nc2ccccc21`, the “activity, negative = inhibition” value is 9.12%.
Same read-out and setting: the value for `CC(C)c1nc2sc3c(c2c(=O)n1N)CC(C)(C)OC3` was 11.1%; that for `COc1cc(/C=N/N=C(\N)c2nonc2N)cc(OC)c1OC` was -1.07%.
As to `CCN(CC)c1ccc2oc(=O)c(C)nc2c1`, the Potency is 1000 nM (active).
As for `O=C(Nc1ccncc1)c1cc(-c2ccccn2)nc2ccc(Br)cc12`, the “activity, negative = inhibition” value was 0.055%.
As to `O=c1cc(O)nc(SCc2ccccc2Cl)[nH]1`, the “activity, negative = inhibition” value was 1.42%.
In the case of `CCCCC(CC)CNC(=O)C(=O)C1C(=O)Nc2ccccc21` (stereo not given), the Potency is 2000 nM (active).
Turning to `CC1CC(C)(C)NC(=S)N1CCC(=O)N1CCN(Cc2ccccc2)CC1` (stereo not given), the “activity, negative = inhibition” value is 1.21%.
The same measure, in the same setting: the value for `Cc1nc2ccccc2c2oc(C(=O)NCCCN3CCC(C)CC3)cc12` was -1.82%.
`CC(OC(=O)c1ccccc1N1C(=O)C2C3CCC(C3)C2C1=O)C(=O)c1ccccc1` (stereo not given): the “activity, negative = inhibition” value was 20.1%.
With `CCN(CC)S(=O)(=O)c1ccc(C)c(NC(=O)COc2ccc(Br)cc2Cl)c1`, the “activity, negative = inhibition” value is 0.658%.
The same measure, in the same setting: the value for `CC(C)CNC(=O)/C=C/C(=O)O` was 0.351%; that for `Cc1ccccc1OC(=O)Cn1c(C(F)(F)F)nc2ccccc21` was -0.417%; that for `c1ccc(CN2CCC(N=C3NN=C(c4ccc5c(c4)OCCO5)CS3)CC2)cc1` was -9.87%.
Same read-out and setting: the value for `O=C(O)C1C2CC2CN1C(=O)c1ccc(Cl)cc1Cl` (stereo not given) was 1.47%.
Regarding `COc1cccc(/C=C2\SC(=N)N(c3ccc(F)cc3)C2=O)c1`, the “activity, negative = inhibition” value was 4.62%.
For `c1ccc(Cc2cc[n+](Cc3ccccc3)cc2)cc1`, the “activity, negative = inhibition” value is -6.45%.
In the case of `N=C(N)SCc1cccc2ccccc12`, the “activity, negative = inhibition” value was 6.99%.
For the compound `OC(COc1ccccc1)Cn1cc(Br)cn1` (stereo not given), the “activity, negative = inhibition” value was 2.81%.
As to `CCS(=O)(=O)c1cc([N+](=O)[O-])c(Sc2ccccc2N)s1`, the Potency was 3550 nM (active).
With `O=C(NC(=S)Nc1ccc(NC(=O)c2cccs2)cc1)c1ccc([N+](=O)[O-])cc1`, the “activity, negative = inhibition” value is -13.7%.
For `CN(CCOc1ccccc1)Cc1nc2cc(Cl)ccc2c(=O)[nH]1`, the “activity, negative = inhibition” value was -4.61%.
Consider `CCCn1c(N)c(C(=O)CSc2nnc(-c3cccnc3)n2-c2ccc(C)cc2C)c(=O)[nH]c1=O`, for which the “activity, negative = inhibition” value was -1%.
As to `Cc1cccc2c1N(CCOc1ccccc1)C(=O)C2=O`, the Potency was 224 nM (active).
For the compound `O=C(Nc1cccc2cccnc12)c1cccc(N2C(=O)CCC2=O)c1`, the “activity, negative = inhibition” value is -7.93%.
Regarding `O=C(O)Cc1ccc(NC(=O)c2cccs2)cc1`, the “activity, negative = inhibition” value was 15.9%.
`COc1cc(/C=N\NC(=O)C2C(=O)NCC2c2ccccc2)cc(OC)c1O` (stereo not given): the Potency result was “inactive”.
On to `COC(=O)CN1C(=O)C(O)=C(C(C)=O)C1c1ccc([N+](=O)[O-])cc1` (stereo not given), for which the “activity, negative = inhibition” value is 3.05%.
The same measure, in the same setting: the value for `CN1CCN(C(=O)CCc2nc(-c3ccc(Cl)cc3)no2)CC1` was 11.6%; that for `CC(=O)c1c(-c2ccccc2)c2ccccc2[nH]c1=O` was -7.94%.
Consider `O=[N+]([O-])c1ccc(N2CCN(c3ccc(O)cc3)CC2)c(Cl)c1`, for which the Potency was 7940 nM (active).
For the compound `CN(C)c1nc(N)nc(CSc2ccccn2)n1`, the “activity, negative = inhibition” value is -4.05%.
As to `CCOC(=O)C(=O)C1C(=O)Nc2ccccc21` (stereo not given), the Potency was 14100 nM (active).
In the case of `CC(C)(C)C(=O)NCCCNc1ccc([N+](=O)[O-])cc1`, the “activity, negative = inhibition” value was -7.51%.
`CN1CCN(C(=O)C2=C[C@H](c3ccc4c(c3)OCO4)C[C@H](OCc3ccc(CO)cc3)O2)CC1`: the “activity, negative = inhibition” value was -2.84%.
Take `O=C(c1cccc(S(=O)(=O)N2CCCC2)c1)N(Cc1ccco1)C1CCS(=O)(=O)C1` (stereo not given): the “activity, negative = inhibition” value is -11%.
On to `COc1ccc(C)cc1NC(=O)CCC(=O)Nc1nnc(C(F)(F)F)s1`, for which the “activity, negative = inhibition” value was 4.14%.
As to `Clc1ccc(C2=CSC3=Nc4cccc5cccc(c45)N23)cc1`, the Potency is 7940 nM (active).
As to `Cc1ccc(NC(=S)N(CCN(C)C)Cc2cccs2)cc1C`, the “activity, negative = inhibition” value was 4.01%.
Regarding `O=C(c1ccco1)N1CCN(c2cccc(Cl)c2)CC1`, the “activity, negative = inhibition” value is -4.35%.
Take `Cc1ccc(NC(=O)CN2CCC(C(N)=O)CC2)cc1[N+](=O)[O-]`: the “activity, negative = inhibition” value was 10.7%.
Consider `CC(C)OC(=O)CN1C(=O)C(=O)c2ccccc21`, for which the Potency was 63.1 nM (active).
With `CN1CCC(OC(=O)COc2ccc(Cl)cc2Cl)CC1`, the “activity, negative = inhibition” value is 4.24%.
As to `Cc1nc2sc(C(=O)c3ccccc3)c(N)c2c2c1CCCC2`, the Potency is 3980 nM (active).
In the case of `O=C(COC(=O)c1ccccc1)Nc1cccc(S(=O)(=O)N2CCOCC2)c1`, the “activity, negative = inhibition” value is 2.02%.
Consider `CCOC(=O)CN1C(=O)C(=O)c2cc(C)ccc21`, for which the Potency was 178 nM (active).
`Cc1nc(C)c(C(=O)Nc2cccc(C)c2C)o1`: the Potency was 17800 nM (active).
For the compound `CCCC(=O)C1CCN(Cc2ccccc2)CC1`, the “activity, negative = inhibition” value is -5.22%.
Regarding `COc1ccc(/C(C)=N/NC(=O)CCC(=O)Nc2ccc(Cl)cc2Cl)c(OC)c1`, the “activity, negative = inhibition” value was 3.05%.
With `O=C(NNC(=S)NCc1ccccc1)c1ccc(OC(F)F)cc1`, the “activity, negative = inhibition” value is -3.55%.
On to `Cn1c(CCC(=O)Nc2ccccc2F)nnc1SCC(=O)Nc1ccccc1Cl`, for which the “activity, negative = inhibition” value is 3.73%.
Same read-out and setting: the value for `CCCCC[C@H](O)/C=C/[C@@H]1[C@@H](CC(=O)CCC(=O)O)[C@@H](O)C[C@H]1O` was 3.43%.
For `COc1ccccc1C1C(C#N)=C(N)Oc2c1c(-c1ccccc1)nn2-c1ccccc1` (stereo not given), the “activity, negative = inhibition” value was 1.85%.
As for `COc1ccc(N2C(=O)CC(SC(C)C)C2=O)cc1` (stereo not given), the “activity, negative = inhibition” value is -19%.
Turning to `COc1ccc(CCN=C2SCC(=O)N2Cc2ccccc2)cc1OC`, the “activity, negative = inhibition” value was -6.04%.
As for `Cc1cccc(C(=O)OCC(=O)NCC(C)C)c1O`, the “activity, negative = inhibition” value was 4.6%.
Same read-out and setting: the value for `CCCNC(=O)c1c(Cl)cnn1-c1ccc(C)cc1` was 0.157%.
On the same count and under the same terms, the value for `O=C(N/N=C/c1ccc(OCc2ccccc2)cc1)c1ccc(O)cc1` was 12.2%; that for `COC(=O)C1=C(C(=O)OC)[C@@H]2Nc3ccccc3[C@@]23C[C@@H](C(=O)OC)N(S(=O)(=O)c2ccc([N+](=O)[O-])cc2)C3=N1` was -1.68% [at 13.5 µM]; that for `Nc1ccc(C(=O)NCc2ccccc2)cc1` was 11.1%.
Turning to `O=C1CCC(=O)N1c1ccc(NCCc2ccccc2F)c([N+](=O)[O-])c1`, the “activity, negative = inhibition” value was 8.56%.
Turning to `Cc1cccc2c1N(CC(=O)OC(C)C)C(=O)C2=O`, the Potency is 20 nM (active).
`CCOC(=O)N1CCN(C(=O)c2cn(C)c3ccc(S(=O)(=O)N4CCCC4)cc3c2=O)CC1`: the “activity, negative = inhibition” value was -12.2%.
